Source: PubChem BioAssay AID371 (SRMLSC, 2006)
Out of some 3,300 compounds screened, about 280 (8.5%) were called active. The list comes from a sample in which actives are over-represented; it also holds similar structures and randomly drawn compounds. Unmarked numbers belong to inactive results.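 How the source made its calls: active means mean growth inhibition over the two runs of 50% or more; inactive means mean growth inhibition under 50%.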

Test: A549 NSCLC cell proliferation inhibitors – ATP luminescence, human non-small cell lung line, primary screen (AID 371);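 further: compound exposure lasted 72 h before the ATP read; 0% = untreated cell signal and 100% = no luminescence left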
Settings: at 10 µM, hits give high values

Row | Structure (SMILES) | growth inhibition
1 | Cc1ccc(N2C(=O)c3sc4nnc(C)c(=O)n4c3C2=O)cc1 | -7.4%
2 | COCCOCCOCCC(=O)NC1CC2CCC1(C)C2(C)C (stereo not drawn) | 0.85%
3 | CCN(CC)c1ncc(C)c(=O)[nH]1 | -0.05%
4 | COc1ccc(-c2ncncc2-c2csc(C)n2)c(O)c1 | 3.39%
5 | Nc1[nH]nc2nc(NCc3ccccc3)c3c(c12)CCN(Cc1ccccc1)C3 | 24.5%
6 | CC(C)(C)NCc1cc2ccccc2[nH]c1=O | 4.01%
7 | COc1cc(C(=O)Nc2ccc(O)cc2C(=O)O)ccc1OC(C)=O | 2.72%
8 | Cc1cc(=O)oc(C)c1C(=O)NCC(C)C | -13.9%
9 | Cc1ccc(S(=O)(=O)N2CCN(c3nc(C)c4c(c3C#N)CC(C)(C)OC4)CC2)cc1 | 30.2%
10 | Cn1nccc1C(=O)Nc1ccccc1C(=O)O | 2.72%
11 | COc1ccccc1-c1nn2c(-c3ccc(C(C)(C)C)cc3)nnc2s1 | 83.3% (active)
12 | Cc1[nH]c2ccc(F)cc2c(=O)c1SC(F)(F)C(F)C(F)(F)F (stereo not drawn) | 35.6%
13 | CC1(C)CNC(=O)c2sc(N3CCOCC3)nc2C1 | 21.1%
14 | CN(Cc1ccccc1)c1ncnc2ccc(Br)cc12 | 55.5% (active)
15 | Cc1cc2c(C)nc(Cc3ccccc3)nc2o1 | 1.92%
16 | Cc1nnc(NCc2n[nH]c(=O)c3ccccc23)c2ccccc12 | 69.7% (active)
17 | CCOC(=O)C1=C(c2ccccc2)NC(SCC(=O)Nc2ccccc2C)=C(C#N)C1c1ccco1 (stereo not drawn) | 38.8%
18 | Cc1cc(C)n(CC2CC(=O)N(c3ccc(Cl)c(Cl)c3)C2=O)n1 (stereo not drawn) | 0.6%
19 | CCC(=O)Nc1cccc(-c2nnc(SCC(=O)NCc3ccco3)n2C)c1 | -4.64%
20 | CCCCOc1ccc(CSC(CC(=O)O)C(=O)O)cc1 (stereo not drawn) | -2.76%
21 | CCN1CCc2c(C#N)c(NCc3ccccc3)nc(NCCO)c2C1 | 3.07%
22 | N#Cc1c(SCC(N)=O)nsc1SCc1ccc(Cl)cc1 | 23.5%
23 | COCc1n[nH]c(=S)n1-c1cccc2ccccc12 | 4.29%
24 | O=C(Nc1ccc2c(c1)OCCO2)c1ccc(Br)o1 | 19.2%
25 | CCCCC(=O)O[C@H]1CC[C@H]2[C@@H]3CCc4cc(O)ccc4[C@H]3CC[C@]12C | 92.3% (active)

Row | Structure (SMILES) | growth inhibition
26 | Cn1c(=O)c2c(nc(NCc3ccc4c(c3)OCO4)n2Cc2ccccc2)n(C)c1=O | 67.4% (active)
27 | CCOC(=O)c1cc2c(=O)n3cccc(C)c3nc2n(Cc2cccnc2)c1=N | 1.61%
28 | CCN(CC)c1ccc(-c2nn3c(-c4cccnc4)nnc3s2)cc1 | 80.9% (active)
29 | Cc1nc(NS(=O)(=O)c2ccccc2)sc1NC(=O)OC(C)C | 3.58%
30 | COc1cc2nc(N3CCN(C(=O)C4COc5ccccc5O4)CC3)nc(N)c2cc1OC (stereo not drawn) | 91% (active)
31 | Cn1c(NCc2ccco2)nc2c1c(=O)n(Cc1ccc(Cl)c(Cl)c1)c(=O)n2C | 70% (active)
32 | CCOC(=O)c1[nH]c2cc3c(cc2c1NC(=O)CN1CCc2ccccc2C1)OCO3 | 12.5%
33 | C=CCn1c(SCC#N)nc2c(c1=O)C(C)(C)Cc1ccccc1-2 | 28.8%
34 | COc1ccc(N/C(=N\c2nc(C)cc(C)n2)NC(=O)C(C)C)cc1OC | 7.92%
35 | C=CCNc1nc(N2CCCCC2)c(C#N)c2c1CN(Cc1ccccc1)CC2 | 37.1%
36 | O=C(NCc1cccnc1)c1ccc(=O)oc1 | -2.22%
37 | Cn1c(=O)cc(NCc2ccccc2)[nH]c1=O | 8.28%
38 | CCCCCCc1cc2cc(C(=O)NC)c(=N)oc2cc1O | 87.4% (active)
39 | OCCN1CCN(CCCN2c3ccccc3Sc3ccc(Cl)cc32)CC1 | 90.6% (active)
40 | CC1(C)C2CCC1(C)C(NC(=O)CCN1CCCCC1)C2 (stereo not drawn) | 7.81%
41 | COc1ccc(OC)c(NC(=O)CSC2=C(C#N)C(c3ccco3)C3=C(CCCC3=O)N2)c1 (stereo not drawn) | 16.1%
42 | CN1CCc2c(C#N)c(N3CCCCC3)nc(NCc3ccccc3)c2C1 | 90.4% (active)
43 | Cc1ccc2[nH]c3c(c2c1)CN(C(=O)CN1CCN(c2ccccn2)CC1)CC3 | 15.6%
44 | COC(=O)CNc1nc(-c2cccnc2)nc2ccccc12 | 6.85%
45 | Cc1ccccc1OCC(O)Cn1c(N2CCN(c3ccccc3)CC2)nc2c1c(=O)[nH]c(=O)n2C (stereo not drawn) | 3.03%
46 | CC1(C)CC(=O)C=C(N=CC2=C(O)CC(C)(C)CC2=O)C1 | 1.19%
47 | Clc1ccc(-n2ncc3c(NCc4ccccn4)ncnc32)cc1 | 12.7%
48 | N#Cc1c(NCCCO)nc(-c2ccccc2)c2c1CCCC2 | 32.5%
49 | c1cncc(-c2nnc3sc(-c4ccco4)nn23)c1 | 3.63%
50 | CCN(CC)C(=O)CSc1nc2ccccc2c(=O)n1CC1CCCCC1 | 59.2% (active)

Row | Structure (SMILES) | growth inhibition
51 | O=C1CC(c2ccco2)CC(O)=C1C=Nc1cc(Cl)ccc1O (stereo not drawn) | 52.3% (active)
52 | COc1ccc(Cn2ccnc2)cc1Br | 7.92%
53 | O=C(NCc1ccco1)c1ccc(=O)[nH]n1 | -4.07%
54 | O=C(CC(c1ccc(F)cc1)c1ccco1)N1CCCC1 (stereo not drawn) | 7.48%
55 | CC(=O)O[C@@]12CO[C@@H]1C[C@H](O)[C@@]1(C)C(=O)[C@H](O)C3=C(C)[C@@H](OC(=O)[C@H](O)[C@@H](NC(=O)OC(C)(C)C)c4ccccc4)C[C@](O)([C@@H](OC(=O)c4ccccc4)[C@H]21)C3(C)C | 55.2% (active)
56 | CN1CCN(c2nc3c(c(=O)n(C)c(=O)n3C)n2Cc2cccc3ccccc23)CC1 | -7.28%
57 | Cc1cc(-c2ccccc2)nnc1NCCN1CCOCC1 | -7.35%
58 | Nc1c(C(=O)NCc2ccco2)sc2nc(N3CCOCC3)c3c(c12)CCCC3 | 18.2%
59 | COc1cccc(NC(=O)CSC2=C(C#N)C(c3ccco3)C3=C(CCCC3=O)N2)c1 (stereo not drawn) | 60.1% (active)
60 | OCCOCCNc1ncnc2c1cnn2-c1ccccc1 | 5.28%
61 | COc1ccc(/C(O)=C2\C(=O)C(=O)N(c3cc(C)on3)C2c2ccccc2OC)cc1C (stereo not drawn) | 7.8%
62 | COc1cc(C2NC(=O)NC(C)=C2C(=O)Nc2cccc(C)c2C)cc(OC)c1OC (stereo not drawn) | 0.87%
63 | CN(C)CC(O)COc1ccc(C(C)(C)c2ccc(OCC(O)CN(C)C)cc2)cc1 (stereo not drawn) | 89.2% (active)
64 | C/C=C(/C(=C/C)c1ccc(O)cc1)c1ccc(O)cc1 | 50.9% (active)
65 | CCc1cccc(CC)c1N(COC)C(=O)Cn1nnc2ccccc21 | -7.86%
66 | C=CCc1cccc(/C=N/n2cnnc2)c1O | 2.3%
67 | Nc1nnnn1/N=C/c1ccccn1 | 3.3%
68 | Cc1ccc(Cn2ncc3c(N4CCOCC4)ncnc32)cc1 | 19.4%
69 | Cc1cc(N2C(=O)C(=O)/C(=C(/O)c3ccc(F)cc3)C2c2ccc(F)cc2)no1 (stereo not drawn) | 9.16%
70 | CCOC(=O)CCNc1n[nH]c(=O)[nH]c1=O | 4.05%
71 | O=c1[nH]c(CN2CCCCC2)nc2c1C1(CCCC1)Cc1ccccc1-2 | 2.71%
72 | CC(C)C1Cc2c(C#N)c(N)n(C)c(=S)c2CO1 (stereo not drawn) | 11.2%
73 | OC1(C2(O)CC(c3ccccc3)ON2)CCCCC1 (stereo not drawn) | 19.6%
74 | CC(C)COC(=O)CCNc1n[nH]c(=O)[nH]c1=O | 2.08%
75 | COc1cc(-c2nn3c(C4CCCCC4)nnc3s2)cc(OC)c1OC | 18.1%

Row | Structure (SMILES) | growth inhibition
76 | CC(=O)/C(C#N)=C1\NC(=O)C(Cc2ccccc2Cl)S1 (stereo not drawn) | 61.9% (active)
77 | CCOc1ccc(S(=O)(=O)N(C)C)cc1-c1nc2c(C(C)(C)C)nn(C)c2c(=O)[nH]1 | -2.28%
78 | CCOC(=O)c1[nH]c2ccc(OC)cc2c1NC(=O)CN1CCN(c2ccccn2)CC1 | 0.14%
79 | Oc1c(C=Nc2cccnc2)sc2ccccc12 | 9.67%
80 | COC(=O)C(NC(=O)c1ccccc1)(Nc1nc(C)cs1)C(F)(F)F (stereo not drawn) | 4.51%
81 | COC(=O)c1ccc(C2/C(=C(\O)c3ccc4c(c3)OCCO4)C(=O)C(=O)N2CCCN(C)C)cc1 (stereo not drawn) | 3.46%
82 | CCOC(=O)c1nc2nc(C)c(Cl)c(=O)n2[nH]1 | -2.82%
83 | COCCNC(=O)c1c(N)n(CCC2=CCCCC2)c2nc3ccccc3nc12 | 91.2% (active)
84 | CCOC(=O)C(OC(=O)c1sc(=S)n(C)c1C)C(C)=O (stereo not drawn) | -4.85%
85 | CCN(CC)c1nc(N2CCOCC2)c(C#N)c2c1CN(C)CC2 | 11.1%
86 | NC(=O)CSc1nnc2n(-c3ccccc3)c(=O)c3c4c(sc3n12)CCCCC4 | 46%
87 | COc1cccc(OC)c1-c1nn2c(-c3ccccc3Cl)nnc2s1 | 21%
88 | CCSc1nc(N)c2c3c(sc2n1)CCC3 | 6.53%
89 | CCOC(=O)CC1=C(C(=O)OCC)C(c2cc(OC)c(OC)cc2OC)C(C#N)=C(N)O1 (stereo not drawn) | -5.45%
90 | CC(C)OCCCNc1ncnc2c1cnn2-c1ccccc1 | 35.1%
91 | Cc1cc(NCCNC2=CC(=O)CCC2)nc2ccccc12 | 3.87%
92 | CC1CCc2cc(F)cc3c(O)c(C(=O)NCc4ccco4)c(=O)n1c23 (stereo not drawn) | 46.7%
93 | CC(C)(C#N)C(C)(C)c1nn[nH]n1 | -3.48%
94 | COc1cc(C2C(C#N)=C(N)Oc3cc(C)n(CCN4CCOCC4)c(=O)c32)cc(OC)c1OC (stereo not drawn) | 3.04%
95 | CCOC(=O)CNC(=O)Nc1ccccc1C(=O)OC | -3.41%
96 | O=C1CCCN1c1ccc(S(=O)(=O)NCc2ccco2)cc1 | 0.41%
97 | Cc1cccn2c(=O)c3cc(C(N)=S)c(=N)n(CCCOC(C)C)c3nc12 | 51.3% (active)
98 | O=C(C1=C(O)C(=O)N(CCCN2CCOCC2)C1c1ccccn1)c1cccs1 (stereo not drawn) | 1.45%
